Inconclusive results are not listed. Active and inactive are the calls of the source. Unless noted, calls follow the shape of the dose curve; as a rule, active = well fitted curve in the direction sought with a large enough effect in the repeat runs; inconclusive = weak or mixed curves; inactive = no such curve, though single readings can be large; an effect the other way counts as inactive or inconclusive.
How the values were obtained:
[1] = A CellTox Green Cytotoxicity Assay to monitor cytotoxicity in HepG2 cells - 8 hour (AID 1224890); also: nearly all actives have a fitted effect of over 45% in size
Procedure, shortened: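 First, HepG2 cells (600/well) mixed with reagent were plated; second, after 5 h at 37 C they received compounds via pintool; third, fluorescence was measured at 0 h through 40 h at 8 h intervals.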

[2] = qHTS assay to identify small molecule antagonists of the androgen receptor (AR) signaling pathway using the MDA cell line in the presence of 0.5 nM R1881 - cell viability counter screen (AID 1259242); also: nearly all actives have a fitted effect of over 45% in size
Procedure, shortened: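 qHTS format. MDA-kb2 (MMTV-luc, AR/GR responsive) + cpd + 0.5 nM R1881 final, 16 hr 37C/0% CO2 → CellTiter-Fluor 30 min → fluorescence intensity.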

[3] = qHTS assay to identify small molecule phospholipidosis (PLD) inducers (AID 1259344; active = well fitted curve in the direction sought with a large enough effect; an effect the other way counts as inactive or inconclusive)
Procedure, shortened: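 Read-out is LipidTOX Red fluorescence (ex 595/em 615) imaged in HepG2 cells after 24 h compound exposure at 37 C, with Hoechst nuclear counterstain (ex 352/em 461) allowing per-cell normalisation.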

[4] = qHTS assay to identify small molecule HDAC inhibitors - cell viability counter screen (AID 1259365); also: series mostly up to about 92 µM; nearly all actives have a fitted effect of over 50% in size
Procedure, shortened: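 Wild-type HCT-116 cells were seeded at 1,500 per well, incubated overnight at 37 C, then exposed to compounds in DMSO for 2hr. Viability was read by CellTiter-Glo luminescence after 30min at room temperature.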

[5] = qHTS assay to identify small molecule agonists of the sonic hedgehog signaling (Shh) pathway - cell viability counter screen (AID 1259366); also: nearly all actives have a fitted effect of over 50% in size; also: potency is read from the fitted curve at half-maximal effect
Procedure, shortened: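 NIH/3T3-derived 3T3 Gli1-Luc cells (stable Gli1-responsive firefly luciferase reporter) were seeded, rested 4 hr at 37 C/5% CO2, then exposed to compounds in DMSO for 24 hr; viability was read by CellTiter-Fluor fluorescence in the same wells.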

[6] = qHTS assay to identify small molecule antagonists of the sonic hedgehog signaling (Shh) pathway - cell viability counter screen (AID 1259367); also: nearly all actives have a fitted effect of over 55% in size; also: potency is read from the fitted curve at half-maximal effect
Procedure, shortened: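 Fluorescence read-out (CellTiter-Fluor, 1 hr at 37C) taken after 23 hr compound treatment of 3T3 Gli1-Luc cells stimulated with conditioned medium. Cells were seeded at 2,000 per well and pre-incubated 4 hr.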

[7] = qHTS assay to identify small molecule agonists of the sonic hedgehog signaling (Shh) pathway (AID 1259368; calls by dose curve; also: series mostly up to about 92 µM; nearly all actives have a fitted effect of over 15% in size)
Procedure, shortened: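 Quantitative high-throughput format using a Gli1-driven firefly luciferase reporter line derived from NIH/3T3 cells. After a 24 hr compound treatment at 37 C and 5% CO2, luminescence reported Gli1 response element activity.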

[8] = qHTS assay to identify small molecule antagonists of the sonic hedgehog signaling (Shh) pathway (AID 1259369; calls by dose curve; also: nearly all actives have a fitted effect of over 45% in size; also: potency is read from the fitted curve at half-maximal effect)
Procedure, shortened: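 Stable Gli1-Luc reporter NIH/3T3 clone; quantitative HTS in stimulated mode with conditioned medium. Luminescence measured after 24hr compound treatment at 37 C.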

[9] = qHTS assay to identify small molecule agonists of the androgen receptor (AR) signaling pathway in the presence of an antagonist - cell viability counter screen (AID 1259379); also: nearly all actives have a fitted effect of over 25% in size; also: potency is read from the fitted curve at half-maximal effect;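 as to activity change, negative = cytotoxicity: MDA-kb2 human breast cancer cells carrying an MMTV luciferase reporter; series mostly up to about 92 µM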
Procedure, shortened: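 Nilutamide-containing (3.0uM final) MDA-kb2 cultures, 3,000 cells/well, were treated with compounds across 15 concentrations. After 16 hr at 37C with no CO2, cell viability was determined by CellTiter-Fluor fluorescence in the luciferase assay wells.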

[10] = qHTS assay to identify small molecule agonists of the estrogen receptor beta (ER-beta) signaling pathway - cell viability counter screen (AID 1259380); also: nearly all actives have a fitted effect of over 30% in size; also: potency is read from the fitted curve at half-maximal effect
Procedure, shortened: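 Steps: plate ER-beta-UAS-bla HEK293T cells, rest 6 hr; add compounds in DMSO; incubate 16 hr at 37C, 5% CO2; add FRET substrate 2 hr; add CellTiter-Glo, wait 30 min at room temperature; read luminescence.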

[11] = qHTS assay to identify small molecule antagonists of the estrogen receptor beta (ER-beta) signaling pathway - cell viability counter screen (AID 1259382); also: series mostly up to about 92 µM; nearly all actives have a fitted effect of over 55% in size
Procedure, shortened: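 Viability is scored by CellTiter-Glo luminescence (30 min, room temperature) in ER-beta-UAS-bla HEK293T wells already read for reporter fluorescence. Compound exposure lasts 16 hr at 37C alongside 1nM 17-beta-estradiol in charcoal-stripped serum medium.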

[12] = qHTS assay to identify small molecule agonists or antagonists of the thyroid stimulating hormone receptor (TSHR) signaling pathway - wild type cell line counter screen (AID 1259384; calls by dose curve)
Procedure, shortened: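 Wild-type Hek293 cells, 800/well, 18 h at 37C, then compound with Ro20-1724 for 30 min RT. cAMP by HTRF (cAMP-d2/anti-cAMP cryptate), 1 h RT, fluorescence read. 15 concentrations, triplicates.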

[13] = biological target: Androgen receptor (Homo sapiens) (UniProt P10275); assay: qHTS assay to identify small molecule antagonists of the androgen receptor (AR) signaling pathway using the MDA cell line in the presence of 0.5 nM R1881 (AID 1259243); also: nearly all actives have a fitted effect of over 50% in size; also: potency is read from the fitted curve at half-maximal effect
Procedure, shortened: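 Antagonist mode quantitative HTS in MDA-kb2 MMTV-luciferase cells, agonist R1881 at 0.5 nM final, 16 hr exposure at 37C and 0% CO2, luminescent detection.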

[14] = biological target: Estrogen receptor (Homo sapiens) (UniProt P03372); assay: qHTS assay to identify small molecule antagonists of the estrogen receptor alpha (ER-alpha) signaling pathway using the BG1 cell line in the presence of 0.1 nM 17-beta-estradiol (AID 1259244); also: nearly all actives have a fitted effect of over 50% in size
Procedure, shortened: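 Reporter is a stably transfected luciferase under four estrogen responsive elements in VM7Luc4E2 cells expressing native full-length ER-alpha; inhibition of 0.1 nM (final) 17beta-estradiol-driven signal over 22 h is read by luminescence.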

[15] = qHTS assay to identify small molecule HDAC inhibitors (AID 1259364);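 also: wild-type HCT-116 cells with endogenous class I/II HDAC activity; top concentration of the series differs between compounds; nearly all actives have a fitted effect of over 45% in size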
Procedure, shortened: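 Quantitative high-throughput format: overnight-seeded HCT-116 cells got compounds for 2 hr at 37C; HDAC-Glo I/II reagent added, 30 min RT, luminescence measured.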

[16] = biological target: Estrogen receptor beta (Homo sapiens) (UniProt Q92731); assay: qHTS assay to identify small molecule agonists of the estrogen receptor beta (ER-beta) signaling pathway (AID 1259377; active = well fitted activation curve with a large enough effect in the signal ratio in the repeat runs, not every such curve was filed as active; the % refers to the signal ratio)
Procedure, shortened: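 ER-beta-UAS-bla HEK293T (GripTite) cells carrying a UAS-driven beta-lactamase reporter, in medium with 2% charcoal-stripped FBS, were exposed to compounds for 16 hr at 37C; LiveBLAzer B/G FRET substrate was then added and fluorescence read after 2 hours at room temperature.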

[17] = biological target: Estrogen receptor beta (Homo sapiens) (UniProt Q92731); assay: qHTS assay to identify small molecule antagonists of the estrogen receptor beta (ER-beta) signaling pathway (AID 1259378; active = well fitted inhibition curve with a large enough effect in the signal ratio in the repeat runs, not every such curve was filed as active; the % refers to the signal ratio; also: potency is read from the fitted curve at half-maximal effect)
Procedure, shortened: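 ER-beta-UAS-bla HEK293T cells in 2% charcoal-stripped FBS medium treated with compound plus 1nM final 17-beta-estradiol for 16 hr at 37C. Beta-lactamase reporter read by FRET substrate fluorescence after 2 hours at room temperature.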

[18] = biological target: Androgen receptor (Homo sapiens) (UniProt P10275); assay: qHTS assay to identify small molecule agonists of the androgen receptor (AR) signaling pathway in the presence of an antagonist (AID 1259381; calls by dose curve; also: nearly all actives have a fitted effect of over 15% in size)
Procedure, shortened: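 Reporter-gene luminescence from MDA-kb2 cells exposed 16hr at 37C (0% CO2) to 15-point compound titrations with 3.0uM final nilutamide as AR antagonist.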

[19] = biological target: Estrogen receptor (Homo sapiens) (UniProt P03372); assay: qHTS assay to identify small molecule agonists of the estrogen receptor alpha (ER-alpha) signaling pathway in the presence of an antagonist (AID 1259383; calls by dose curve; also: top concentration of the series differs between compounds; nearly all actives have a fitted effect of over 15% in size)
Procedure, shortened: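 Readout was ERE-driven luciferase luminescence in VM7Luc4E2 cells, which express full-length ER-alpha endogenously. Compounds were tested at 15 concentrations for 22hr alongside 10.0nM ICI-182,780 (final concentration).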
% is scaled to controls: 0 for no effect and ±100 for the full control effect.

Estrogen receptor (Homo sapiens), sequence (P03372 whole entry, looked up): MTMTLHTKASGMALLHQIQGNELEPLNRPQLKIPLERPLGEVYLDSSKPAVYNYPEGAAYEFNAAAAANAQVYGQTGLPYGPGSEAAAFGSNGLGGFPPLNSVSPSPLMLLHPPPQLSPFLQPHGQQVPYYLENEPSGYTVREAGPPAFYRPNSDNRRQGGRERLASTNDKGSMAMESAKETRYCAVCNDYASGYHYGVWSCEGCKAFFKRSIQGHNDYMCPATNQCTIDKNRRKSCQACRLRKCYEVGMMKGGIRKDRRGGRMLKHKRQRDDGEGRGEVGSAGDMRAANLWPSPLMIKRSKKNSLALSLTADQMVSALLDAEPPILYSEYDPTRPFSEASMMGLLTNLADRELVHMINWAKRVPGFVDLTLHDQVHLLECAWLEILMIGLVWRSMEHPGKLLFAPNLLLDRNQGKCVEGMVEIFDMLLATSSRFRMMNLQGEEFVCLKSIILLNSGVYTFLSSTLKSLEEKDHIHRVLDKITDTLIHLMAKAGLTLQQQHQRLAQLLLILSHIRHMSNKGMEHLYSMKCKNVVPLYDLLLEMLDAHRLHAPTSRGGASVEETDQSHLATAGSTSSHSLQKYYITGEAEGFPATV
Androgen receptor (Homo sapiens), sequence (P10275 whole entry, looked up): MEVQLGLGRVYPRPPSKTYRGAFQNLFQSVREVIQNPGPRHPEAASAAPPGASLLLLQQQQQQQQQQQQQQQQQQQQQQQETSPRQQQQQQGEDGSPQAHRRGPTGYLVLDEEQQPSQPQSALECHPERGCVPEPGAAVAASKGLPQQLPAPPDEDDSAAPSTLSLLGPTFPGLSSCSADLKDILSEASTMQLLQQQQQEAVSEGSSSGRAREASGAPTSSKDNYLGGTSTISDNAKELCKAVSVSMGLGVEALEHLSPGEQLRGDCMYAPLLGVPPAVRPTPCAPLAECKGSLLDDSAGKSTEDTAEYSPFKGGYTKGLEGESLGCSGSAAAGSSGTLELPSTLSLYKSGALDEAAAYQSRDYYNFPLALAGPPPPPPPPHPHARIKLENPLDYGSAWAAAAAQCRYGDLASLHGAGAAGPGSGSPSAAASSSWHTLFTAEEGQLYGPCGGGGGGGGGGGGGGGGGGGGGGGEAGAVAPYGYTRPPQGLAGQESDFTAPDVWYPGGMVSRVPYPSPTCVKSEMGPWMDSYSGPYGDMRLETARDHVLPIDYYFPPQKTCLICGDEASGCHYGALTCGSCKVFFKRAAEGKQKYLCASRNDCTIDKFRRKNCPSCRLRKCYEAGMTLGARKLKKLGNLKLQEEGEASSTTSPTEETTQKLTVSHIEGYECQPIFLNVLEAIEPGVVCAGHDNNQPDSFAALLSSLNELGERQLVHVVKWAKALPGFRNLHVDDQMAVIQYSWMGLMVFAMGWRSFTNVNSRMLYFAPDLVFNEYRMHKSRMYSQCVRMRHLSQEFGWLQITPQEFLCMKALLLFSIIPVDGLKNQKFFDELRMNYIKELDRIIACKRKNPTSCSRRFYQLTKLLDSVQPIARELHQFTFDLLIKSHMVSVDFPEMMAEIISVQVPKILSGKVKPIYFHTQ
Estrogen receptor beta (Homo sapiens), sequence (Q92731 whole entry, looked up): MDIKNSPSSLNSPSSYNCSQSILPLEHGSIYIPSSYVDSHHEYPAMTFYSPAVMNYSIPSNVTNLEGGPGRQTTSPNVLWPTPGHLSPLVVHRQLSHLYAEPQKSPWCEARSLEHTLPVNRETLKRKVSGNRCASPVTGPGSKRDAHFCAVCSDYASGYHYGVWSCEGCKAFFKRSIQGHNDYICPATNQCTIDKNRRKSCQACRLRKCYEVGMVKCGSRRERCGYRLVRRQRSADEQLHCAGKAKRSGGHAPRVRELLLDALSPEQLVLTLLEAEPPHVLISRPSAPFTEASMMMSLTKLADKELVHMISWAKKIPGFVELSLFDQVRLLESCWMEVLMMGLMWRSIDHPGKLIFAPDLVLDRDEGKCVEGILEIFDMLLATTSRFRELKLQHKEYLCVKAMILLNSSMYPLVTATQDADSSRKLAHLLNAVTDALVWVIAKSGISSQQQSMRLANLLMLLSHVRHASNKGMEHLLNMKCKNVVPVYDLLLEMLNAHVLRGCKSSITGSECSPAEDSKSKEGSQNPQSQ

CC(C(=O)O)c1ccc(/C=C2\CCCCC2=O)cc1 (stereo unspecified)
inactive: Potency [1] | Potency [2] | Potency [3] | outcome [4] | Potency [5] | Potency [6] | Potency [7] | Potency [8] | Potency [9] | Potency [10] | Potency [11] | outcome [12]

CCOc1cc(OCC)c(C(C)=O)cc1OCC
inactive: Potency [1] | Potency [2] | Potency [14] | Potency [15] | outcome [4] | Potency [7] | Potency [16] | Potency [17] | Potency [18] | Potency [11] | Potency [19] | outcome [12]
active: Potency [13] 26.8 µM | Potency [5] 10.7 µM | Potency [6] 8.48 µM

O=S(=O)(O)c1cc(Cl)c(Cl)cc1Cl
inactive: Potency [1] | Potency [2] | Potency [13] | Potency [15] | outcome [4] | Potency [5] | Potency [6] | Potency [7] | Potency [8] | Potency [18] | Potency [19] | outcome [12]

CC1=CC(=C(c2ccc(N)cc2)c2ccc(N)cc2)C=CC1=N
inactive: cytotoxicity increase [1] 1.46% [at 6.97 µM] | viability change, negative = cytotoxic [2] -23% [at 8.39 µM] | Potency [3] | activity change, negative = inhibition [15] -3.34% [at 8.39 µM] | activity change, negative = cytotoxicity [4] -17.7% [at 8.39 µM] | viability change, negative = cytotoxic [6] -16.1% [at 8.39 µM] | activity change [7] -2.79% [at 8.39 µM, hits give high values] | activity change, negative = inhibition [8] -22.7% [at 8.39 µM] | activation [16] -6.24% [at 8.39 µM] | activation [19] 0.281% [at 8.39 µM] | cAMP activity change [12] -1.93% [at 8.39 µM]
active: Potency [9] 3.1 µM

CCCCCCCCNC
inactive: Potency [1] | Potency [15] | outcome [4] | Potency [5] | Potency [6] | Potency [7] | Potency [8] | Potency [16] | Potency [17] | Potency [10] | Potency [11] | outcome [12]

O=C1CCCN1CCO
inactive: Potency [1] | Potency [2] | Potency [14] | Potency [15] | outcome [4] | Potency [5] | Potency [6] | Potency [7] | Potency [8] | Potency [17] | Potency [9] | Potency [19] | outcome [12]
active: Potency [10] 43.3 µM

CCC(=O)O[C@@H]1C[C@H]2CC[C@]1(C)C2(C)C
inactive: Potency [1] | Potency [15] | outcome [4] | Potency [5] | Potency [6] | Potency [7] | Potency [8] | Potency [16] | Potency [17] | Potency [9] | Potency [10] | Potency [11]

CO[C@@H]1COCC[C@@H]1N[C@@H]1CC[C@@](C(=O)N2CCc3ncc(C(F)(F)F)cc3C2)(C(C)C)C1
inactive: Potency [1] | Potency [2] | Potency [15] | outcome [4] | Potency [5] | Potency [6] | Potency [7] | Potency [8] | Potency [16] | Potency [10] | Potency [11] | outcome [12]

O=C(Nc1ccccc1)c1cc([N+](=O)[O-])ccc1Cl
inactive: Potency [1] | Potency [2] | Potency [14] | Potency [15] | outcome [4] | Potency [7] | Potency [16] | Potency [9] | Potency [10] | Potency [18] | Potency [11] | Potency [19] | outcome [12]
active: Potency [5] 61.1 µM | Potency [6] 54.5 µM | Potency [8] 21.7 µM | Potency [17] 48.6 µM

O=C(O)CCc1nc2ccccc2[nH]1
inactive: Potency [1] | Potency [14] | Potency [3] | Potency [15] | outcome [4] | Potency [5] | Potency [6] | Potency [7] | Potency [8] | Potency [9] | Potency [10] | Potency [11] | Potency [19]
